Measured values: the supplement of paper PMC6555819

system: VDR:RXRa (NR concentration 270 nM, RXRa partner concentration 90 nM); assay: PBM binding z-score (relative to random genomic background probes); higher = stronger binding; sequences stand for … in GC…GCGATTGACAGCGTAGAATGAAGG
Description: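 Protein-binding microarray (Agilent 4x180K custom design, double-stranded 60-nt probes: 5' GC cap, 34-nt variable region, 24-nt constant primer region; full probe sequence given). Purified or IVT nuclear receptor:RXRα heterodimers (3:1 NR:RXRα, mostly 270:90 nM) or homodimers were incubated for 1 h in PBS with 2% milk and no ligand, then detected with Alexa488 antibodies. Fluorescence from o1-orientation probes (~5 replicates averaged) was converted to z-scores against 500 random hg19 background probes. Variable regions are seed direct-repeat (DR0–DR5) sites, all their single-nucleotide variants and half-site ablations.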

Sequence | PBM binding z-score
GCTAGGAGGCCATTTGGGTCACTCAATGACGGGC | 1.83
CAAACTAGGCCACCGGAAGGTCAAAGTCCGCATG | 3.2
CCTCGGAGGACAGAAGGTCAGAGCCGTCCGCTTT | 0.934
CGTCAAAGATCAACTAAGGTAACGTAAAGCACGC | 0.78
GGAACGAGGGGAAAGTTGATAGCATCTGTCGACG | -0.259
GCTAGTTGGTCAGTAAAAGGTCACACCCCGGTCG | 3.83
CCTCGGAGGACAACAGGAGGTAAGAGCTGCCAGA | -0.357
AGAATGAGGTTATACGTAGATCAGGGATGAAAGT | 1.47
TCATAGAGGTAAAGGTGAAAGTCGAACGATATGA | 0.788
TGAATGAGGTTAAAGATCAGGGCACGTGGCGTCG | 2.19
TCAATGAGGTTAAAGATCAGGGAACGTGGCGTCG | 2.04
TCATATAGGTAAATGTGAAAGTCGAACGATATGA | 0.491
TCATATAGGTAAAGGTGAAAGGCGAACGATATGA | 1.14
ATCTCTACGTAAGACTCAGTTCAGTGAAGAACGC | 0.645
ATATGTAGGTTACATCCGGGTCATTCAGGCTATG | 4.26
CCGACTGAGGCAAAGGTTACCATACTCAGTACGA | 1.07
CCGACTGGGGCAGAAGGTTACCATAAGCCAGCCC | -0.302
AGTACAGGGTCATCGTAGGCCAGAGTACGCACAG | 5.08
ACAGACAGGTTATGAAGGTAACTCAGGCTATCAT | 1.3
ACAAACAGGTGAGTGAAGGTAACTCAGCTGGACG | -0.124

Sequence | PBM binding z-score
CCTACTGGGCCAAAGGTCATTTATTCCAATGCTC | 4.34
CCTTACCGGTCACTCCAGGTTATAGCATCGGAGT | 1.46
CTCGCAAGGTCGTGCTCAGGTGAGTATACCAAAC | 2.24
GGAACGAGGGCAAGTCGATAGCAGAGTTTGATGG | 0.364
GATACAGGGTCAGCTAGAGGCCAGTGTATGGAAA | 3.43
TCTATTAGTTGATTAGGGCAGCCGAAACAGCGGA | 0.607
TCTATTAGTTGAAGGCCAACCGACGAGTCCGTTT | 1.02
TCTTGTAGATCAAGGGTTAAGAAAGCCGAAGCCT | 0.604
TCTTGTAGATAAGCAGGTTAAGAAAGCTGGCCAA | 0.177
TCATGTAGGTAAAGGTGAAAGTCGAACGATATGA | 1.11
GCGACTGGGGCATCAGTAGGTTACCATAACTTAA | -0.141
CGAACTAGGTCAGAACATGACAGTGAAGGATGAT | 0.229
CGAACGAGGGCATGAGTTGACAGCAAATGCCGAT | 1.2
TCTAGTCGGTCACGGAGGTCACACACGACGGGTA | 6.56
TCTCGGAGTACACGAAGGTCAGAGCTTTCCAGAG | 2.27
TGAATGAGGTTATAAGATCAGGCAACGTTGCAAA | 0.915
GCATATAGGTAATACAAGGTGAAGGTCCGATTGT | 0.155
AGAATGAGGTTATATGTAGATCAGGGAAGAAAGT | 1.43
TCTGCTAGGTTAGTTGGTCAGCTAACGAGCTGCC | -0.449
TCTTGTAGATCAAGCCGGTTAAGAAAGCCTGAGT | 0.32
